Laboratory results from PubChem BioAssay AID1347076 (National Center for Advancing Translational Sciences (NCATS), 2019).
Screen size: about 400,000 compounds; about 13,000 (3.2%) were called active. A call without a number means that no potency is given here. Inconclusive results (about 18%) are left out. The sample holds actives, similar compounds and a random draw of the others, so the mix is not that of the screen. The call rests on the fitted dose curve; in most records, active means well fitted cell-killing curve with a large enough effect; inconclusive means small, poorly fitted or top-dose-only effect, or effect the other way; inactive means flat fitted curve, though single readings scatter.

Test: qHTS assay for MDR1-selective chemotherapeutics: Primary screen using the drug-selected MDR subline cells KB-V1; further: nearly all actives have a fitted effect of over 60% in size
Conditions: KB-V1 MDR cells viability, CellTiter-Glo, 72 h; series mostly up to 46.1 µM
In short: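 Following 72 h at 37 degrees C with compound, KB-V1 cell viability was read by CellTiter-Glo luminescence, medium being phenol-red-free DMEM plus 10% FBS; concentration-response parameters came from normalized, curve-fitted qHTS data.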
Potency means the concentration at half of the fitted maximal effect.

Structure (SMILES) | Potency
O=C1CCC(=O)N1CCC(=O)N(C(=O)NC1CCCCC1)C1CCCCC1 | inactive
O=C1OCCOC2CCCc3oc(-c4ccccc4)c1c32 (configuration not stated) | inactive
CN(C)c1ccc(/C=c2\[nH]c(=O)/c(=C/c3ccc(N(C)C)cc3)[nH]c2=O)cc1 | inactive
C[C@@H]1CN([C@@H](C)CO)S(=O)(=O)c2ccc(C#Cc3cccc(F)c3)cc2O[C@H]1CN(C)S(=O)(=O)c1cn(C)cn1 | inactive
C[C@@H]1CN([C@H](C)CO)C(=O)c2cc(Br)cnc2O[C@@H]1CN(C)Cc1cncnc1 | inactive
CCNC(=O)C1(C)CCCN(C(=O)c2ccc3ccccc3n2)C1 (configuration not stated) | inactive
COc1ccccc1-n1c(-c2cc(-c3ccco3)[nH]n2)n[nH]c1=S | inactive
CNC(=O)C1CN(C(=O)c2cccc(S(=O)(=O)N3CCc4ccccc43)c2)c2ccccc2O1 (configuration not stated) | inactive
Cc1ccc(C(C(=O)NC2CCCCC2)N(C(=O)c2csnn2)C2CC2)o1 (configuration not stated) | inactive
COc1ccc(-c2c(C)cc3oc(=O)cc(-c4ccccc4)c3c2C)cc1OC | inactive
FC(F)(F)c1cccc(N/N=C/c2ccccc2)c1 | inactive
COc1cccc(-c2ccc(SCC(=O)N3CCN(c4ccccc4)CC3)nn2)c1 | 14.6 µM (active)
N=c1c2c3c(sc2ncn1CCCN1CCOCC1)CCCCC3 | 8.2 µM (active)
CCn1cc(C(=O)N(C)Cc2ccccc2)c(=O)c2cc(S(=O)(=O)N3CCCCCC3)ccc21 | inactive
CCCC(=O)N1CCC1(C)C(=O)NS(=O)(=O)c1ccc(Cl)cc1 (configuration not stated) | inactive
c1ccc(-c2nc(NCc3ccco3)c3ccccc3n2)cc1 | 23.1 µM (active)
CC1Cc2ccccc2N1C(=O)CSc1nnc(C2CC2)n1C (configuration not stated) | inactive
Cc1nn(-c2ccccc2)c(C)c1/C=C/C(=O)OC(C)C(N)=O (configuration not stated) | 23.1 µM (active)
CCN(CC)c1ncnc2c1ncn2[C@H]1CN(Cc2cccs2)C[C@@H](CO)O1 | inactive
COc1ccc(CNC(=O)CCn2cccc2)cc1 | inactive
CC1(C(=O)NS(=O)(=O)c2ccc(C#N)cc2)CCN1C(=O)c1ccc(C2CCCCC2)cc1 (configuration not stated) | inactive
CCOC(=O)c1c(NC(=O)CSc2nnc(CN3CCOCC3)n2C)sc2c1CCCC2 | 5.8 µM (active)
COc1ccc(NC(=O)CCC(=O)Nc2cc(OC)c(NC(=O)c3ccco3)cc2OC)c(OC)c1 | inactive
CN(C)S(=O)(=O)c1ccc2oc(SCC(=O)Nc3ccccc3F)nc2c1 | inactive
Cc1nn(CC(=O)Nc2ccc(N(C)C)cc2)c(C)c1[N+](=O)[O-] | inactive
Cc1ccc(OCC(=O)Nc2ccccc2C(=O)NC2CC2)cc1C | inactive
COc1ccccc1OCc1nc2ccccc2s1 | inactive
